Source: PubChem (National Center for Advancing Translational Sciences (NCATS))
RE007 growth inh: qHTS Assay for Inhibitors of the HIV-1 protein Vpr | S. pombe RE007 Vpr strain, BacTiter-Glo ATP luminescence, 24 h | Potency, µM (series often up to 92.2 µM), for inactives: at the highest dose activity change, negative = less growth, hits mostly inhibitors | 360,000 tested, 0.21% active; active = well fitted falling curve with a large enough effect; inconclusive = small, poorly fitted or top-dose-only effect; inactive = no such curve, though single readings can be large or run the other way; also: % is scaled to controls: 0 for no effect and ±100 for the full control effect; nearly all actives have a fitted effect of over 50% in size
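Fission yeast RE007 carrying one integrated HIV-1 vpr copy, seeded at OD 0.01 in PMG+AL medium with 23 nL pinned compound. Grown 24 h at 30 degrees; viability read by BacTiter-Glo luminescence after 5 min.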
NS1 inh: qHTS Assay for Inhibitors of Influenza NS1 Protein Function. 270,000 tested, 0.4% active. Potency, µM (series often up to 46.1 µM), for inactives: top-dose activity, positive = more growth. AID 2326, 2010; also: actives are rising curves; nearly all actives have a fitted effect of over 50% in size
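In this qHTS, NS1 from influenza A is expressed in budding yeast, where it slows growth. Cells are switched from glucose to 2% galactose medium (pH 6.0, -URA), treated with compound, and growth recovery is read at OD600.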
Pf growth 48h: Primary qHTS for delayed death inhibitors of the malarial parasite plastid, 48 hour incubation; P. falciparum luciferase growth in erythrocytes, 48 h; Potency, µM (titrated, usually from 28.7 µM), inactives show at the highest dose activity change, negative = inhibition, usual class: inhibitors; 310,000 tested, 5.9% active; active = well fitted inhibition curve with a large enough effect; inconclusive = small, poorly fitted or top-dose-only effect, or another doubt; inactive = no such curve, though single readings can be large or run the other way; also: % is scaled to controls: 0 for no effect and ±100 for the full control effect
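Luminescence readout; reporter = integrated firefly luciferase in P. falciparum. RBC culture at 2% hematocrit, 0.1% parasitemia final, 37 C/5% CO2; decreased signal taken as growth inhibition.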
SARS PLP yeast: qHTS of Yeast-based Assay for SARS-CoV PLP; Potency, µM (highest dose often 32.9 µM), inactives show at the top dose activity, positive = growth rescue, hits mostly activators; S. cerevisiae expressing SARS-CoV PLpro, growth rescue; 330,000 tested, 0.19% active; also: 0% is about no effect; nearly all actives have a fitted effect of over 55% in size
Pf growth 96h: Primary qHTS for delayed death inhibitors of the malarial parasite plastid, 96 hour incubation; P. falciparum luciferase reporter growth, 96 h; Potency, µM (top dose mostly 28.7 µM), for the others: at the highest dose activity change, negative = inhibition, most hits filed as inhibitors; 320,000 tested, 6.9% active; AID 504834, 2011; active = well fitted inhibition curve with a large enough effect; inconclusive = small, poorly fitted or top-dose-only effect, or another doubt; inactive = no such curve, though single readings can be large or run the other way; also: % is scaled to controls: 0 for no effect and ±100 for the full control effect
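P. falciparum expressing integrated firefly luciferase grown in erythrocytes (2% hematocrit, 0.05% parasitemia final) with compounds for 96 hours at 37 C, 5% CO2. Growth inhibition read as loss of luminescence after adding luciferase detection reagent.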
Active calls of the source: *; ? = inconclusive; . = no result shown; [ ] = remark or other dose. Rows were chosen to be rich in hits. Some 9.5% of all compounds tested hit in one or more screens of this group. Unless noted, calls follow the shape of the full dose curve. Potency is read from the fitted curve at half-maximal effect.

SMILES | RE007 growth inh | NS1 inh | Pf growth 48h | SARS PLP yeast | Pf growth 96h
O=C(Cc1ccc(-c2ccccc2)cc1)Nc1ncccc1O | ? | -25% | 75% | -10% | 69%
O=C1CC(Sc2nnnn2C2CCCCC2)C(=O)N1c1ccccc1 (stereo unspecified) | ? | -46% | 9% | -87% | 34%
Cc1ccc(-n2c(SCC(=O)c3c(N)n(C)c(=O)n(C)c3=O)nc3sc4c(c3c2=O)CCCC4)c(C)c1 | -8% | ? | 1.2µM* | 2% | 0.83µM*
COc1cc(/C=N/N=C(N)N)ccc1OCc1ccccc1Cl | -11% | . | 2.6µM* | -2% | 29%
CCCCN(C)CC(O)Cn1cc(/C=C/C(=O)c2ccc(C)cc2)c2ccccc21 (stereo unspecified) | . | 0% | 9.3µM* | -2% | -8%
COc1ccc(NC(=O)C2CCCCN2N)cc1OC (stereo unspecified) | 0% | 0% | 5% | -2% | -15%
COc1cccc2c1Oc1ncccc1N(C(=O)CCC(=O)NCc1ccccc1)C2 | -2% | 3% | ? | 0% | -3%
Cc1ccc(-c2csc(N(CCO)CCCn3c(C(F)(F)F)nc4ccccc43)n2)cc1 | -18% | 11% | ? | -3% | 6.6µM*
COC(=O)c1ccccc1S(=O)(=O)N1CCC(C(=O)OCC(=O)c2ccccc2OC)CC1 | -3% | . | 10µM* | 1% | ?
CN1CCN(Cc2cn[nH]c2-c2ccc(F)cc2F)[C@@H](c2ccccc2)C1 | 1% | 2% | 38% | 1% | 2.6µM*
CCOc1cc([N+](=O)[O-])cc(/C=N/NC(=O)c2c(-c3ccccc3)noc2C)c1O | 2% | -6% | 18% | ? | 13µM*
CCN(CCCNC(=O)C1CCN(C(=O)c2cc3sccc3n2C)CC1)Cc1ccccc1 | -8% | -5% | ? | 3% | ?
COc1ccc(N2CCN(CC(O)COC(c3ccccc3)c3ccccc3)CC2)cc1 (stereo unspecified) | 2% | -16% | ? | -2% | -5%
Cc1cccc(N(C(=O)c2sc(C)nc2C)C(C(=O)NCc2ccco2)c2ccccc2)c1 (stereo unspecified) | 7% | -8% | ? | 4% | ?
CS(=O)(=O)O[C@H]1CN2CCC1CC2 | . | -4% | . | . | .
Cc1occc1-c1nnc(SCC(=O)NCC2CCCO2)n1C (stereo unspecified) | 4% | -8% | 14% | -6% | 2.3µM*
CSc1ccc(CN2CCC(CO)(Cc3ccc(Cl)cc3)CC2)cc1 | -13% | -1% | 0% | 1% | ?
CC(C)NS(=O)(=O)c1ccc(CCC(=O)Nc2ccc3c(c2)OCCO3)cc1 | -6% | -1% | 4.7µM* | 22% | ?
N#CCC(C(=O)c1cccnc1)c1ccccc1 (stereo unspecified) | 0% | . | . | . | .
Cc1cc(C)cc(N2C(=O)CCN(Cc3ccccc3)C2=O)c1 | 2% | 2% | 4% | 1% | 21%
COc1ccccc1CNC(=O)COc1cc2c(c3oc(=O)cc(C)c13)CCC(C)(C)O2 | -6% | 4% | ? | -5% | 3.7µM*
Nc1cccc(S(=O)(=O)Nc2ccccc2)c1 | -2% | 4% | 2% | 1% | 16%[5.75 µM]
CCn1c(SCC(=O)Nc2nc3c(s2)CCCC3)nnc1-c1ccccc1 | 15% | -1% | 2.1µM* | 2% | 13%
CC1CC(C)CN(CC(O)COCc2ccccc2F)C1 (stereo unspecified) | -5% | -3% | 30% | -2% | 44%
Cc1ccc(/C(N)=N/OC(=O)c2ccc3ccccc3c2)cc1 | -8% | -32% | ? | -14% | -20%
SMILES | RE007 growth inh | NS1 inh | Pf growth 48h | SARS PLP yeast | Pf growth 96h
CC(C)(C)C(=O)NC1CCN(S(C)(=O)=O)CC1 | -4% | 2% | -17% | -1% | 12µM*
COc1cccc(NC(=O)CN2C(=O)NC(C)(CCC(C)C)C2=O)c1 (stereo unspecified) | -7% | . | 10µM* | 1% | 17%
Nc1c(S(=O)(=O)c2cccc(Cl)c2)c2nc3ccccc3nc2n1/N=C/c1ccc(O)c(O)c1 | . | -38% | 7.4µM* | -2% | -16%
CN(C)CCCOC(=O)C1c2ccccc2Oc2ccccc21 | 1% | 9% | -7% | 1% | 1%
COc1nc(NCCC2=CCCCC2)nc(OC)n1 | 17% | -33% | 10µM* | -9% | ?
Cc1cn([C@H]2C[C@H](O)[C@@H](CNC(=O)[C@@H]3CCCN3Cc3ccccc3)O2)c(=O)[nH]c1=O | 3% | . | . | . | .
CCCS(=O)(=O)NC(=O)C1(C)CCN(C(=O)c2snnc2C)C1 (stereo unspecified) | -16%[18.4 µM] | . | . | . | .
CCCCc1ccc(NC(=O)CSc2nc(=O)n(CCN3CCOCC3)c3c2CCC3)cc1 | 1% | . | -59% | 1% | ?
COc1ccccc1NC(=O)C(C)N(C)Cc1ccc(Cl)s1 (stereo unspecified) | -15% | -7% | 8.3µM* | -8% | ?
COC(=O)C1=C(c2ccc(F)cc2OCc2ccccc2)C[C@@H]2CC[C@H]1N2C(=O)N1CCOCC1 | 8% | . | 6.6µM* | -10% | ?
CN(C)C(=O)Oc1noc2cc(Cl)ccc12 | 6% | 3% | ? | 0% | 3.3µM*
COc1cc(OC)cc(C(=O)N[C@H](C(=O)Nc2nc(-c3ccc(OC)c(OC)c3)cs2)C(C)C)c1 | 9% | 12% | 13µM* | 0% | 10µM*
COc1ccc(CCNC(=O)CSc2nnc(-c3ccc(F)cc3)c3ccccc23)cc1OC | 5% | -7% | 9.3µM* | -4% | 5.2µM*
CCOc1cc(CNCCO)cc(Br)c1OCc1ccccc1Cl | 50% | -15% | 10µM* | -13% | 12µM*
COc1ccc(C2NCc3ccc4c(c3-n3cccc32)OCO4)cc1O (stereo unspecified) | 10% | -14% | 6.6µM* | -10% | .
Fc1ccc(-n2cc(CNCCc3cccnc3)c(-c3ccccc3Cl)n2)cc1 | -6% | 4% | ? | -2% | ?
CCc1c(C)nc(SCC(=O)N2C(C)CCCC2C)[nH]c1=O (stereo unspecified) | -13% | . | -37%[5.75 µM] | -1% | 14%
Clc1ccc(C2(Cn3cncn3)OCCO2)c(Cl)c1 | . | . | -21% | . | ?
Cc1ccc(NC(=O)C2OCCc3ccccc32)cc1Cl (stereo unspecified) | -43% | -7% | -7% | -3% | 8.3µM*
COc1ccc(C(=O)NCC(c2ccccc2)c2ccccc2)cc1S(=O)(=O)N1CCOCC1 | 18% | . | . | . | .
COc1ccc(O)c(CN2CCCC(N3CCc4ccccc4C3)C2)c1 (stereo unspecified) | 3% | 8% | 12µM* | 5% | ?
COc1cc(C(=O)NC(=S)NC(C)C)cc(OC)c1OC | -2% | -10% | -6% | 27% | -13%
COC(=O)C1=C(c2cccc(OCc3ccccc3)c2)C[C@@H]2CC[C@H]1N2C(=O)NCc1ccc([N+](=O)[O-])cc1 | 1% | . | 12µM* | 0% | ?
